This note sets out measurements from PMC4552634, “A New Set of Chemical Starting Points with Plasmodium falciparum Transmission-Blocking Potential for Antimalarial Drug Discovery” (PLoS ONE, 2015).

Hit rate of the full screen: of about 13,000 compounds, about 3,200 (25%) showed an effect of 50% or more. The list shows a part of the results.

This assay relates to P. falciparum stage V gametocytes. Further details: BacTiter-Glo ATP luminescence viability of purified stage V gametocytes in 384-well plates, per cent inhibition versus DMSO. As to conditions: 48 h, 5 µM; inhibitor.
The term % Inhibition denotes the drop in the measured response relative to a control, in per cent. For `CCN(CC)CCN(Cc1ccc(-c2ccc(C(F)(F)F)cc2)cc1)C(=O)Cn1c(CCc2cccc(F)c2F)nc(=O)c2cc(F)ccc21` [TCMDC-141096], the “% Inhibition” value was 73.36%.

With `c1ccc(Nc2nc(-c3ccccn3)cs2)nc1` [TCMDC-124275], the “% Inhibition” value is reported as 108.4%.

`O=C(Nc1n[nH]c2nc(-c3ccco3)c(Br)cc12)c1ccc(CN2CCCC2)cc1` [TCMDC-141483]: the “% Inhibition” value is on record as 10.19%.

`CCCc1cc(C(C)=O)ccc1OCCCON1C(N)=NC(N)=NC1(C)C` [TCMDC-131336]: the “% Inhibition” value is -2.455%.

Take `CN(CCN)Cc1cccc(-c2ccc(-c3nc4cc(C(F)(F)F)ccc4[nH]3)s2)c1.O=C(O)C(F)(F)F` [TCMDC-132820]: the “% Inhibition” value is on record as 44.42%.

On to `Cc1nc(N)nc(N)c1-c1ccc2ccccc2c1` [TCMDC-137286], for which the “% Inhibition” value came to -7.805%.

On to `CC1CN(c2cnn(Cc3cccc(NC(=O)Nc4ccc(-c5ccccc5)cc4)c3)c(=O)c2Cl)CC(C)N1` (stereo not drawn) [TCMDC-141935], for which the “% Inhibition” value was -13.22%.

For the compound `C#CCNCc1ccc(-c2cccc(-c3nc4c(C)cccc4[nH]3)c2)cc1` [TCMDC-132804], the “% Inhibition” value was -34.44%.

As for `COc1cc(C=NNc2cc(C)nc3ccccc23)cc(OC)c1OC` [TCMDC-123958], the “% Inhibition” value is reported as -11.67%.

As for `COc1cccc(C(=O)NC(c2ccc(Cl)cc2Cl)c2cc(Cl)c3cccnc3c2O)c1` (stereo not drawn) [TCMDC-124342], the “% Inhibition” value came to 31.32%.

For `CCC1CN(S(=O)(=O)c2ccc3c(c2)NC(=O)CC(=O)N3)c2cc(Cl)ccc2O1` (stereo not drawn) [TCMDC-125278], the “% Inhibition” value is given as 25.65%.

As to `Oc1ccccc1CNCC(O)c1cccc(C(F)(F)F)c1` (stereo not drawn) [TCMDC-140303], the “% Inhibition” value came out at 18.18%.

Consider `CC(C)c1ccc(NC(=O)c2ccc(CN3CCCN(Cc4cccc(Cl)c4)CC3)cc2)cc1` [TCMDC-136418], for which the “% Inhibition” value is recorded as 3.705%.

As to `CCCc1ccc(Cc2cnc3nc(N)nc(N)c3c2C)cc1` [TCMDC-138046], the “% Inhibition” value worked out at 5.48%.

Consider `Cc1[nH]c2cc(Cl)ccc2c1C1=CCN(CCCCC2(C)C(=O)Nc3ccccc32)CC1` (stereo not drawn) [TCMDC-140945], for which the “% Inhibition” value amounted to -53%.

As to `Cn1nc(-c2ccc(NC(=O)Nc3cc(C(F)(F)F)ccc3F)cc2)c2cnc(NCCCCN3CCCC3)nc21` [TCMDC-141585], the “% Inhibition” value turned out to be 81.15%.

For the compound `O=C(N[C@@H](Cc1ccccc1)C(=O)NC1CCCc2ccccc21)c1ccc(O)c(-c2ccc(Cl)c(Cl)c2)c1` (stereo partly drawn) [TCMDC-140868], the “% Inhibition” value is 35.62%.

Regarding `Nc1ncc(-c2ccsc2)c2ccc(-c3cc(NCc4ccccc4)ncn3)cc12` [TCMDC-135660], the “% Inhibition” value is listed as 18.52%.

As to `Clc1ccc(CNc2ccnc(NCc3ccc4c(c3)OCCCO4)n2)c(Cl)c1` [TCMDC-135116], the “% Inhibition” value was found to be 30.31%.

`CCCN(CCC)C(=O)c1cc(C(=O)N[C@@H](Cc2ccccc2)[C@H](O)CNC(C)(C)c2cccc(C(F)(F)F)c2)cc(N2CCCCS2(=O)=O)c1` [TCMDC-134675]: the “% Inhibition” value turned out to be 20.25%.

Take `CN(C)c1ccc(-c2ccc(C(=O)NC3CCN(Cc4ccc(C(C)(C)C)cc4)CC3)s2)cc1` [TCMDC-134354]: the “% Inhibition” value was -40.81%.

Turning to `CN(C)CC(=O)Nc1cccc(Nc2nccc(NCC(O)c3ccccc3)n2)c1` (stereo not drawn) [TCMDC-136472], the “% Inhibition” value was found to be 19.31%.

Regarding `O=C(Nc1ccc(OC2CCN(Cc3ccsc3)C2)c(Cl)c1)c1ccc2ncccc2c1` (stereo not drawn) [TCMDC-133951], the “% Inhibition” value is -25.76%.

Take `CCOc1cc(-c2nnc3[nH]c(=O)n(C)c(=O)c3n2)ccc1OC(C)C` [TCMDC-124558]: the “% Inhibition” value worked out at -22.82%.

With `CCCCCCNc1cc(C)nc(/N=C(\N)Nc2cccc(C(F)(F)F)c2)n1` [TCMDC-138510], the “% Inhibition” value was 79.07%.

Consider `COc1cc2ncnc(Nc3ccc(Br)c(Cl)c3)c2cc1OC` [TCMDC-131909], for which the “% Inhibition” value turned out to be 14.07%.

With `Cc1ccc(-c2noc(=O)n2CC(=O)Nc2ccccc2-c2ccccc2)cc1` [TCMDC-123570], the “% Inhibition” value is 15.39%.

`O=C(Nc1ccc(Oc2ccccc2)cc1)N[C@@H](Cc1ccc(O)cc1)C(=O)NC1CCN(Cc2ccc(O)c([N+](=O)[O-])c2)C1` (stereo partly drawn) [TCMDC-140421]: the “% Inhibition” value is listed as 0.03751%.

With `COc1cc(C(=O)NC2CC(C)(C)N(C)C(C)(C)C2)ccc1-c1nc2cc(Cl)c(Cl)cc2[nH]1` [TCMDC-139618], the “% Inhibition” value was 89.66%.

With `CC(C)CNCc1cccc(-c2cccc(CN(C(=O)c3cccs3)C3CCN(Cc4ccccc4)CC3)c2)c1` [TCMDC-140565], the “% Inhibition” value was 96.32%.

In the case of `COC(=O)c1cccc(CNCc2cccc(-c3ccc(-c4nc5cc(C(F)(F)F)ccc5[nH]4)cc3)c2)c1.O=C(O)C(F)(F)F` [TCMDC-132955], the “% Inhibition” value is -38.35%.

For the compound `COc1ccc(CNCc2ccccc2)cc1-c1ccc(S(=O)(=O)NCCN2CCCC2)c(F)c1` [TCMDC-132265], the “% Inhibition” value was found to be 101.3%.

For the compound `O=C(Cn1c(CCc2cccc(F)c2F)nc(=O)c2ccccc21)N(Cc1ccc(-c2ccc(C(F)(F)F)cc2)cc1)C1CCN(C2CCSCC2)CC1` [TCMDC-136609], the “% Inhibition” value is 103.4%.

In the case of `Cc1nc(Nc2ccc(C)c(Cl)c2)c2c(C)noc2n1` [TCMDC-125162], the “% Inhibition” value turned out to be 15.95%.

As to `O=C(/C=C/c1ccc(Cl)c(Cl)c1)N1CCC(CN2CCC(c3c[nH]c4ccccc34)C(O)C2)CC1` (stereo not drawn) [TCMDC-139825], the “% Inhibition” value was determined as -12.75%.

As to `N#Cc1cccc(NC(=O)Nc2ccc(-c3cccc(-c4nc5ccc(F)cc5[nH]4)c3)cc2)c1` [TCMDC-133199], the “% Inhibition” value worked out at 24.35%.
